Assay results taken from PubChem BioAssay (EPA / NIEHS).
Activity calls are given as the source filed them. The calls were made as follows: active = hit-call score of the fitted dose curve at least 0.9, where 1 is the maximum; inactive = score below 0.9.

What was measured:
Conditions in all cases: mRNA level, 48 h; actives raise or lower the signal
[1] = read-out: Cyclin D2 (CCND2), CCND2 (gene 894); assay: LTEA_HepaRG_CCND2: Life Technologies and Expression Analysis (LTEA) Assay for Cyclin D2 (CCND2) using HepaRG (AID 2283449);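 also: CCND2 transcript measured by TaqMan qRT-PCR and normalised to three housekeeping genes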
Method in brief: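 In this HepaRG study, an eight-point concentration series (max 100 uM, 0.5% DMSO) is applied for 48 h. CCND2 mRNA change is derived by qRT-PCR normalised to ACTB, GAPDH and POLR2A.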

[2] = read-out: Cyclin Dependent Kinase Inhibitor 1A (CDKN1A), CDKN1A (gene 1026); assay: LTEA_HepaRG_CDKN1A: Life Technologies and Expression Analysis (LTEA) Assay for Cyclin Dependent Kinase Inhibitor 1A (CDKN1A) using HepaRG (AID 2283450)
Method in brief: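 Differentiated HepaRG cells in serum-free induction medium, exposed 48 h in duplicate to eight half-log concentrations up to 100 uM in 0.5% DMSO. mRNA measured by TaqMan qRT-PCR, normalized to ACTB, GAPDH, POLR2A; bidirectional fit versus DMSO.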

[3] = read-out: Cyclin D1 (CCND1), CCND1 (gene 595); assay: LTEA_HepaRG_CCND1: Life Technologies and Expression Analysis (LTEA) Assay for Cyclin D1 (CCND1) using HepaRG (AID 2283451)
Method in brief: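 Differentiated HepaRG cells exposed 48 h in serum-free induction medium to eight half-log concentrations from 100 uM top, 0.5% DMSO, duplicates. CCND1 mRNA measured by Fluidigm TaqMan qRT-PCR, normalised to ACTB, GAPDH, POLR2A; bidirectional fit.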

[4] = read-out: catalase (CAT), CAT (gene 847); assay: LTEA_HepaRG_CAT: Life Technologies and Expression Analysis (LTEA) Assay for catalase (CAT) using HepaRG (AID 2283452)
Method in brief: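 Differentiated HepaRG cells in serum-free induction medium were dosed 48 h in duplicate, eight half-log concentrations from 100 uM in 0.5% DMSO. Transcript measured by TaqMan qRT-PCR, normalised to ACTB/GAPDH/POLR2A, fitted bidirectionally against DMSO.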

[5] = read-out: flavin-containing dimethylaniline monooxygenases 3 (FMO3), FMO3 (gene 2328); assay: LTEA_HepaRG_FMO3: Life Technologies and Expression Analysis (LTEA) Assay for flavin-containing dimethylaniline monooxygenases 3 (FMO3) using HepaRG (AID 2283453)
Method in brief: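 FMO3 transcript quantified by TaqMan qRT-PCR against three housekeeping genes after 48 h chemical exposure of HepaRG cells. Eight-point half-log series, top 100 uM, 0.5% DMSO vehicle; phenobarbital 1mM induction control; up- or down-regulation fitted.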

[6] = read-out: Cytochrome P450 (CYP1A1), CYP1A1 (gene 1543); assay: LTEA_HepaRG_CYP1A1: Life Technologies and Expression Analysis (LTEA) Assay for Cytochrome P450 (CYP1A1) using HepaRG (AID 2283454)
Method in brief: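 Differentiated human HepaRG cells, after 48 h plating, exposed in duplicate for 48 h in serum-free induction medium to 8 half-log concentrations up to 100 uM in 0.5% DMSO. CYP1A1 mRNA by qRT-PCR, normalized to ACTB/GAPDH/POLR2A; bidirectional fit versus DMSO.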

[7] = read-out: CFLAR gene, CFLAR (gene 8837); assay: LTEA_HepaRG_CFLAR: Life Technologies and Expression Analysis (LTEA) Assay for CFLAR gene using HepaRG (AID 2283455)
Method in brief: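 Gain- or loss-of-signal changes in CFLAR transcript were fitted bidirectionally relative to 0.5% DMSO. Cells (HepaRG, duplicate wells) were dosed for 48 h across eight half-log concentrations topping at 100 uM; quantitation by TaqMan qRT-PCR.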

[8] = read-out: Forkhead box O1 (FOXO1), FOXO1 (gene 2308); assay: LTEA_HepaRG_FOXO1: Life Technologies and Expression Analysis (LTEA) Assay for Forkhead box O1 (FOXO1) using HepaRG (AID 2283456)
Method in brief: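 Using one lot of HepaRG hepatic cells kept in 0.5% DMSO, the team applied test chemicals in duplicate, half-log dilutions from 100 uM, for 48 h. Expression, normalised to ACTB/GAPDH/POLR2A, was compared with vehicle in either direction.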

[9] = read-out: growth arrest and DNA damage 45 (GADD45A), GADD45A (gene 1647); assay: LTEA_HepaRG_GADD45A: Life Technologies and Expression Analysis (LTEA) Assay for growth arrest and DNA damage 45 (GADD45A) using HepaRG (AID 2283458)
Method in brief: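 GADD45A expression was measured by TaqMan qRT-PCR against three housekeeping genes (ACTB, GAPDH, POLR2A) after 48 h treatment of HepaRG cells. Eight-point half-log series up to 100 uM in 0.5% DMSO, run in duplicate.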

[10] = read-out: Forkhead box O3 (FOXO3), FOXO3 (gene 2309); assay: LTEA_HepaRG_FOXO3: Life Technologies and Expression Analysis (LTEA) Assay for Forkhead box O3 (FOXO3) using HepaRG (AID 2283459)
Method in brief: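 Gene-expression endpoint: FOXO3 transcript level by qRT-PCR in HepaRG cultures treated 48 h with chemicals up to 100 uM (half-log, 0.5% DMSO vehicle).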

[11] = read-out: growth arrest and DNA damage 45 (GADD45B), GADD45B (gene 4616); assay: LTEA_HepaRG_GADD45B: Life Technologies and Expression Analysis (LTEA) Assay for growth arrest and DNA damage 45 (GADD45B) using HepaRG (AID 2283461)
Method in brief: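 Differentiated human HepaRG cells in serum-free induction medium exposed 48 h in duplicate to eight concentrations, top 100 uM, half-log steps, 0.5% DMSO. GADD45B mRNA by TaqMan qRT-PCR, normalized to ACTB, GAPDH, POLR2A; bidirectional fit versus DMSO.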

[12] = read-out: ABC Transporter (ABCC3), ABCC3 (gene 8714); assay: LTEA_HepaRG_ABCC3: Life Technologies and Expression Analysis (LTEA) Assay for ABC Transporter (ABCC3) using HepaRG (AID 2283462)
Method in brief: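 Differentiated human HepaRG cells exposed 48 h in serum-free induction medium, 0.5% DMSO vehicle, 8-point half-log series to 100 uM in duplicate. ABCC3 mRNA by qRT-PCR, normalised to ACTB, GAPDH, POLR2A; bidirectional fit vs DMSO.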

[13] = read-out: ABC Transporter (ABCB11), ABCB11 (gene 8647); assay: LTEA_HepaRG_ABCB11: Life Technologies and Expression Analysis (LTEA) Assay for ABC Transporter (ABCB11) using HepaRG (AID 2283463)
Method in brief: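 Using HepaRG cultures held in 0.5% DMSO, chemicals were tested at half-log dilutions from 100 uM for 48 h. Induction or suppression of ABCB11 mRNA, normalized to ACTB, GAPDH and POLR2A, was fitted bidirectionally against vehicle.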

[14] = read-out: ABC Transporter (ABCC2), ABCC2 (gene 1244); assay: LTEA_HepaRG_ABCC2: Life Technologies and Expression Analysis (LTEA) Assay for ABC Transporter (ABCC2) using HepaRG (AID 2283464)
Method in brief: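 Differentiated HepaRG cells in serum-free induction medium exposed 48 h to eight half-log concentrations up to 100 uM, 0.5% DMSO, in duplicate. ABCC2 mRNA measured by qRT-PCR (TaqMan, Fluidigm), normalized to ACTB, GAPDH and POLR2A. Fitted in both directions against DMSO.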

[15] = read-out: Broad substrate specificity ATP-binding cassette transporter ABCG2 (Homo sapiens) (UniProt Q9UNQ0); assay: LTEA_HepaRG_ABCG2: Life Technologies and Expression Analysis (LTEA) Assay for ABC Transporter (ABCG2) using HepaRG (AID 2283465)
Method in brief: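 Gene expression of ABCG2 in HepaRG liver cells is quantified by qRT-PCR following 48 h exposure across an eight-point series topping at 100 uM. Values come from bidirectional fitting relative to DMSO vehicle.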

[16] = read-out: ATP-citrate lyase (ACLY), ACLY (gene 47); assay: LTEA_HepaRG_ACLY: Life Technologies and Expression Analysis (LTEA) Assay for ATP-citrate lyase (ACLY) using HepaRG (AID 2283466)
Method in brief: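 ACLY expression changes in human HepaRG liver cells are quantified by qRT-PCR after 48 h exposure to test chemicals (maximum 100 uM, half-log steps). Values are fitted in both directions relative to 0.5% DMSO vehicle.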

[17] = read-out: Peroxisomal acyl-coenzyme A oxidase 1 (ACOX1) gene, ACOX1 (gene 51); assay: LTEA_HepaRG_ACOX1: Life Technologies and Expression Analysis (LTEA) Assay for Peroxisomal acyl-coenzyme A oxidase 1 (ACOX1) gene using HepaRG (AID 2283467)
Method in brief: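 Human HepaRG hepatic cultures, 48 h treatment with test chemicals up to 100 uM. ACOX1 expression read by qRT-PCR relative to 0.5% DMSO vehicle.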

[18] = read-out: Alkaline Phosphatase, Placental (ALPP) gene, ALPP (gene 250); assay: LTEA_HepaRG_ALPP: Life Technologies and Expression Analysis (LTEA) Assay for Alkaline Phosphatase, Placental (ALPP) gene using HepaRG (AID 2283468)
Method in brief: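 HepaRG cells plated 48 h, then exposed in duplicate for 48 h in serum-free induction medium to 8-point half-log series from 100 uM in 0.5% DMSO. ALPP mRNA by TaqMan qRT-PCR, normalized to ACTB/GAPDH/POLR2A; bidirectional fit versus DMSO.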

[19] = read-out: ABC Transporter (ABCB1), ABCB1 (gene 5243); assay: LTEA_HepaRG_ABCB1: Life Technologies and Expression Analysis (LTEA) Assay for ABC Transporter (ABCB1) using HepaRG (AID 2283460)
Method in brief: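 Human liver HepaRG line treated 48 h with up to 100 uM compound (eight half-log points, 0.5% DMSO); ABCB1 mRNA change fitted bidirectionally against DMSO controls.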

Measured: AC50

Sequence of Broad substrate specificity ATP-binding cassette transporter ABCG2 (Homo sapiens) (Q9UNQ0 whole entry, looked up): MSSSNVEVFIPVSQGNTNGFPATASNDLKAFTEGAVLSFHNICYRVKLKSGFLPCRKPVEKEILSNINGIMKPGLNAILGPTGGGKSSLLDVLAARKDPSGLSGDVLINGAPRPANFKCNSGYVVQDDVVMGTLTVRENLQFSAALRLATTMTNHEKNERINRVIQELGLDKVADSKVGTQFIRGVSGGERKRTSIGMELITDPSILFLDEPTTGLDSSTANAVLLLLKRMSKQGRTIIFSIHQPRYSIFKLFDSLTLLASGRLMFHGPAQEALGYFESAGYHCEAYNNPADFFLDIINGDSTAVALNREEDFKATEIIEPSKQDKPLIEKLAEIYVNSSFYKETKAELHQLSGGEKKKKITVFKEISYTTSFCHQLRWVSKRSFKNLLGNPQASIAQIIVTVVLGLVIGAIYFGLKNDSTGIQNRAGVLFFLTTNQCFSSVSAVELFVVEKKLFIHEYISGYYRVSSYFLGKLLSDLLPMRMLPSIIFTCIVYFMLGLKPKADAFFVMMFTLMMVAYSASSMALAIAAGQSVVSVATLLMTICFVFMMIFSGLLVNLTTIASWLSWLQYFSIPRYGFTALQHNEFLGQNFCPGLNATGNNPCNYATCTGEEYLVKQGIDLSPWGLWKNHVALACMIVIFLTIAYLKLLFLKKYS

CCOC(=O)CCC(=O)OCC
not listed: [19]
inactive: all other assays above

CCCCCCCCCCO
not listed: [3]
inactive: all other assays above

Nc1nc(N)c2nc(CNc3ccc(C(=O)N[C@@H](CCC(=O)O)C(=O)O)cc3)cnc2n1
active: [13] 0.104 µM
not listed: [3]
inactive: all other assays above

NCCO
active: [6] 50 µM
not listed: [3] | [19]
inactive: all other assays above

CCCCCCCCCCCC(=O)OC
active: [6] 60.3 µM
not listed: [3] | [19]
inactive: all other assays above

CCCCOC(=O)CCCCCCCCC(=O)OCCCC
not listed: [1] | [3] | [19]
inactive: all other assays above

O=[N+]([O-])C(CO)(CO)CO
active: [6] 25.3 µM
not listed: [3] | [10] | [16] | [19]
inactive: all other assays above

Cc1cc(=O)[nH]c(=S)[nH]1
active: [6] 50 µM
not listed: [3] | [19]
inactive: all other assays above

COCCOC[C@H](CC1(C(=O)NC2CCC(C(=O)O)CC2)CCCC1)C(=O)Oc1ccc2c(c1)CCC2 (some centres not stated)
not listed: [3] | [19]
inactive: all other assays above

C1CCC(SSC2CCCCC2)CC1
active: [6] 50 µM
not listed: [1]
inactive: all other assays above

C=CCOC(=O)c1ccccc1C(=O)OCC=C
active: [6] 50 µM
not listed: [1]
inactive: all other assays above

Cc1c(C(=O)O)c(O)cc2c1C(=O)c1c(O)c([C@@H]3O[C@H](CO)[C@@H](O)[C@H](O)[C@H]3O)c(O)c(O)c1C2=O
not listed: [3] | [19]
inactive: all other assays above

Cc1ccc(N(C)C)cc1
active: [6] 22.6 µM
not listed: [3] | [19]
inactive: all other assays above

C[C@]12C=CC(=O)C=C1CC[C@@H]1[C@@H]2C(=O)C[C@@]2(C)[C@H]1CC[C@]2(O)C(=O)CO
active: [14] 50 µM
not listed: [1] | [2] | [3] | [6] | [19]
inactive: all other assays above
